According to the OligoGym collection:

The sequences below were run against DEF6 (assay: pooled miR-30 sensor sort-seq; sequence = guide strand). Conditions: shRNA.
Further: reference of the scale not given here.

Sequence	sensor-assay potency score (higher = more potent)
TTCAGCTGCATCAACTGCTTCA	0.367
TCAACTGCTTCAGCTTCTCTTC	-0.841
TTGTGTAGGGACGTCTTCCCCT	-0.678
TTAGGGAGGAGTCACGGTGGGC	-1.27
TGACCGGACGCTTATCTCCAGG	-1.34
AAGAGCTCCAGGAACTGCCAGA	-0.993
TTGAAGAGGCACCAGAGGCGGA	-1.08
TTGTCCAGGATGTACTTGTTGA	-0.794

Each sequence was assayed against DEK in the same assay as above. Conditions: shRNA.

Sequence	sensor-assay potency score (higher = more potent)
TTTGGAACTGTTTTGATTCTTC	0.827
TTAATGAGGACACAGTGCCTGG	-0.975
TAGATTTCTAAGTTCATCGGTT	0.499
TTATTGTTTCCTTTAACTCTTC	-0.171
TTTCCTTTAACTCTTCATCTGT	0.131
TTTAACTCTTCATCTGTAGGGG	0.332
ATCATCTGAAGACTCTTCCTTG	-0.474
TTTTACTTTTAGAAGTAGCTTT	0.164
TTAACTCTTCATCTGTAGGGGG	0.319
TTCTTTATCTTCATCATCTGAA	0.212
TAGTTCACTATTTACACCTGAT	-0.118
TAACTCTTCATCTGTAGGGGGT	0.328
